Bioassay records from PubChem.
CYP2C19 inhib = blockers of cytochrome P450 2C19 activity – biochemical, luminescence, ADME assay, primary screen | P33261 | CYP2C19 Supersomes, luciferin-H EGE luminescence, 30 min | inhibition, % at 5 µM | hit rate 21% among 96,000;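 active = CYP2C19 inhibition above a set limit at 5 µM in the primary screen, cut at about 50% in these data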
Target sequence (P33261 whole entry, looked up): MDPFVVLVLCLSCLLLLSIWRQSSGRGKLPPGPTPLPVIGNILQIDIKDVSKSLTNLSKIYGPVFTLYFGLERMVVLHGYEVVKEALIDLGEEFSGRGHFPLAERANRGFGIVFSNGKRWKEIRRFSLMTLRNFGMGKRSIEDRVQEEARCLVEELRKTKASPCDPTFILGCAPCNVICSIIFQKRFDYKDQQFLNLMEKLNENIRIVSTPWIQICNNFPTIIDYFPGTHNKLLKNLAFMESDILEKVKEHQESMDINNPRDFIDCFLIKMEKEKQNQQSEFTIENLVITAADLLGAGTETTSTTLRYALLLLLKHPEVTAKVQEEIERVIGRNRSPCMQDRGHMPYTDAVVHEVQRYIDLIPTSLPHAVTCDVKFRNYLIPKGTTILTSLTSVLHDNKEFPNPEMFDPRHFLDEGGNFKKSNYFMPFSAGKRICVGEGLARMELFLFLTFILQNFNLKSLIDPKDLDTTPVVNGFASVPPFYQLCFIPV
CYP2C9 activ = human CYP2C9 activators, primary screen, biochemical, luminescence | recombinant CYP2C9, luciferin-H conversion; active compounds read high; factor 1 = untreated enzyme, 0 = blocked | hit rate 1.4% among 96,000 | Cytochrome P450 2C9 (Homo sapiens), P11712 | activation factor at 5 µM;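 active = activation factor of 2 or more for CYP2C9 at a 5 µM dose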
CYP2C19 act = human CYP2C19 activators, primary screen, biochemical, luminescence. activation factor at 5 µM. recombinant CYP2C19, luciferin-H EGE luminescence; active compounds read high; 0 = fully inhibited enzyme, 1 = untreated enzyme. Cytochrome P450 2C19 (Homo sapiens), P33261. AID 1025, 2008. 96,000 tested, under 10 active;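 active = activation factor of at least 2 at 5 µM in the primary screen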
PostGolgi yeast = phenotypic screen on post-Golgi transport, primary screen | hit rate 0.9% among 98,000 | inhibition, % at 10 µM | post-Golgi transport phenotypic cell assay;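 also: yeast cells grown in 1536-well plates; yeast grown about 18 h at 30C before absorbance read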
PostGolgi ctrl = growth inhibition of yeast control strain, primary screen, counter-screen for post-Golgi transport modulator project; efflux-deficient yeast background strain, growth absorbance A615, 16 h; inhibition, % at 10 µM; hit rate 5% among 98,000
CYP2C9 inh = blockers of cytochrome P450 2C9 activity – biochemical, luminescence, ADME assay, primary screen | CYP2C9 Supersomes, luciferin-H conversion | inhibition, % at 5 µM | hit rate 20% among 96,000 | AID 777, 2007;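 active = blocking of liver enzyme CYP2C9 beyond about 50% at 5 µM, limit read from the data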
Numbers stand for hits; n = inactive; x = no result given. Only some compounds are listed: those with a hit (about 32% of all), similar ones and a draw of the others. Rule as the data show it, unless noted: active = inhibition above about 30%; inactive = the rest.

SMILES	CYP2C19 inhib	CYP2C9 activ	CYP2C19 act	PostGolgi yeast	PostGolgi ctrl	CYP2C9 inh
Cc1nc(N[C@@H](Cc2ccccc2)C(=O)O)c2oc3ccccc3c2n1	n	n	n	n	n	n
Cn1c(SCc2cccc(C(F)(F)F)c2)nnc1-c1ccco1	72	n	n	n	n	n
Cc1ccc(C(=O)Oc2ccc3c(c2)ncn3C)cc1	n	n	n	n	n	n
Cc1cccc2sc(NC(=O)CCNS(=O)(=O)c3cccs3)nc12	82	n	n	n	n	78
CC(=O)NC(CCS(C)(=O)=O)C(=O)Nc1cc(Cl)ccc1Cl (configuration not stated)	n	n	n	n	32	n
CC(=O)Nc1ccc(S(=O)(=O)N2CCN(c3ccccn3)CC2)cc1	n	n	n	n	n	n
Nc1nc(-c2cccnc2)nn1C(=O)COc1ccccc1	n	n	n	n	n	n
O=C(Nc1ccccc1C(F)(F)F)C1CC(=O)N(c2ccccc2F)C1 (configuration not stated)	n	n	n	n	n	n
Cc1nc2ncnn2c(C)c1CCC(=O)Oc1ccccc1	n	n	n	n	n	n
COc1ccc(Cl)cc1N(CC(=O)N1CCC(C)CC1)S(C)(=O)=O	n	n	n	n	n	n
CC(=O)/C(=N/Nc1ccccc1C)N1CCOCC1	n	n	n	n	n	n
Cc1ccc(S(=O)(=O)N(CC(=O)N2CCC(C)CC2)c2cccc(C)c2)cc1	82	n	n	n	n	86
Cc1cc(Nc2ncc(Cl)cc2Cl)n(-c2ccccn2)n1	n	n	n	n	n	n
COc1cccc(Nc2nnc(SCC(=O)N3CCOCC3)s2)c1	n	n	n	n	n	n
Cc1ccc(C2OCC3(CO)COC(c4ccc(C)cc4)N23)cc1 (configuration not stated)	71.9	n	n	n	n	n
COc1ccc(NC(=O)c2nnn(Cc3ccc(SC)cc3)c2N)c(OC)c1	n	2.5	n	n	n	n
Cc1ccc(C(=O)c2cn[nH]c2-c2cc(Cl)ccc2O)cc1	96	n	n	n	38	80
O=C(O)CC(C(=O)O)c1cn(Cc2ccccc2)c2ccccc12 (configuration not stated)	n	n	n	n	n	n
Cc1ccc(N2CCN(CC3CC=CCC3)CC2)cc1 (configuration not stated)	60	n	n	n	n	n
O=S(=O)(Nc1nc2ccccc2nc1N1CCN(c2ccccn2)CC1)c1ccc(Cl)cc1	n	n	n	n	57.4	100.0
CCCC(c1nnnn1C(C)(C)CC)N(CCCO)Cc1cc2cc(C)cc(C)c2[nH]c1=O (configuration not stated)	n	n	n	n	n	52.8
CCN(CC)CCNC(=O)c1cn(CC)c2ccc(S(=O)(=O)N(C)C)cc2c1=O	n	n	n	n	n	n
O=C(NCC1CCCO1)C1CCN(C(=O)c2ccc(Br)cc2)CC1 (configuration not stated)	n	n	n	n	n	n
Cc1ccc2nc(NC(=O)CCNS(=O)(=O)c3cccs3)sc2c1	n	n	n	n	36	n
CCCc1cc(C(=O)NCC(C)C)no1	n	n	n	n	n	n
SMILES	CYP2C19 inhib	CYP2C9 activ	CYP2C19 act	PostGolgi yeast	PostGolgi ctrl	CYP2C9 inh
COc1cc2nc(CN3C(=O)c4ccccc4C3=O)oc(=O)c2cc1OC	n	n	n	n	n	n
C=CCn1c(-c2ccc(C)cc2)nc2ccccc21	n	n	n	n	n	n
Cc1ccc(NC(=O)CN2C(=O)C3CCCCN3C(=O)c3ccccc32)cc1 (configuration not stated)	n	n	n	n	n	n
CCOc1ccc(N(C(C)C(=O)N/N=C(\C)c2cccc(NC(=O)c3ccccc3)c2)S(C)(=O)=O)cc1 (configuration not stated)	76	n	n	n	n	69
N#Cc1cccc(NC(=O)CSc2ccccc2)c1	n	n	n	n	n	n
O=[N+]([O-])c1cc(C(F)(F)F)ccc1N1CCN(S(=O)(=O)c2ccc3ccccc3c2)CC1	58	n	n	n	n	n
CCn1c2ccccc2c2nnc(SCCCn3c(=O)[nH]c4ccccc43)nc21	78.3	n	n	n	n	87.5
Cc1ccc(C)c(SCC(=O)OCC(=O)c2ccco2)c1	n	n	n	n	n	n
C=CCc1ccc(OCCn2cccc2C=O)c(OC)c1	70	n	n	n	n	n
Cc1cccc(OCCCc2c(C)n[nH]c2C)c1	92	n	n	n	n	57
O=C(Nc1sc2c(c1C(=O)NC1CCCCC1)CCC2)c1ccco1	n	n	n	n	n	n
O=C(CN(c1ccc(F)cc1)S(=O)(=O)c1ccc2c(c1)OCCO2)N1CCOCC1	n	n	n	n	n	n
Cc1cccc(NC(=O)Cn2cnc3ccc(S(=O)(=O)N4CCC(C)CC4)cc3c2=O)n1	n	n	n	n	n	n
COc1ccc(N(CC(=O)Nc2ccc(C)cn2)S(=O)(=O)c2c(C)nn(C)c2C)cc1	86	n	n	n	n	84
CS(=O)(=O)N1CCN(c2ccccc2NC(=O)c2cccs2)CC1	n	n	n	n	n	n
CCn1c(SCC(=O)Nc2nnc(C)s2)nnc1-c1ccncc1	n	n	n	n	n	n
Cc1ccc2c(CN3CCN(S(=O)(=O)c4ccc5c(c4)OCCO5)CC3)cc(=O)oc2c1C	71	n	n	n	n	70
O=C(Cn1[nH]c(=O)c2ccccc2c1=O)NCc1cccnc1	n	n	n	n	n	63.2
Cc1ccc(S(=O)(=O)N(CC(=O)NCc2ccco2)Cc2ccc(F)cc2)cc1	n	n	n	n	n	58
O=S(=O)(Cc1ccc(Cl)cc1)CC(O)COCc1ccccc1 (configuration not stated)	n	n	n	n	n	n
CCOC(=O)c1sc(C)c(C(=O)NCC(C)(C)CN(C)C)c1N	n	n	n	n	n	n
O=C(Nc1cnn(Cc2c(Cl)cccc2Cl)c1)C(c1ccccc1)c1ccccc1	n	n	n	n	n	87
CCCCOc1ccc(S(N)(=O)=O)cc1	n	n	n	n	n	n
CC1(C)N=C(c2cccc(F)c2)C(=O)N1	60	n	n	n	n	n
O=C(CSc1ccc2nnc(-c3ccccn3)n2n1)NCC1CCCO1 (configuration not stated)	n	n	n	n	n	n
O=C(Nc1nc2c(s1)CCCC2=O)c1cnccn1	n	n	n	n	n	n
COCCOC(=O)c1c(C)oc2ccc(NS(=O)(=O)c3ccc(C(=O)O)cc3)cc12	n	n	n	x	x	n
